An excerpt weighted towards active compounds, which were near 1.6% of everything screened.
SSB-PriA inh – blocks PriA binding to SSB C-terminal tail; AlphaScreen SSBct-PriA binding, biotinylated peptide; AID 1272365; inhibition, % at 33 µM; 430,000 tested, 0.6% active; in the data active = inhibition mostly above about 37%, no sharp cut-off; inactive = mostly below about 20%;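 also: plate controls were negative control peptide for no effect and reference peptide for full effect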
SARS 3CLpro inh – SARS-CoV 3CLpro protease inhibition | P0C6X7 | recombinant SARS-CoV 3CLpro, quenched FRET peptide cleavage | inhibition, % at 6 µM | 290,000 tested, 0.14% active; in the data active = inhibition above about 12%
PrP UTR inh – suppresses PrP 5' UTR mRNA reporter expression. inhibition, % (no concentration beside the values). cell-based PrP 5' UTR mRNA reporter, plate reader. 340,000 tested, 0.35% active; in the data active = inhibition above about 52%; also: 0 = median of the neutral control wells
PfHsp40 rescue – restores yeast growth despite PfHsp40 toxicity; AID 504582; growth rescue, % at 12.5 µM; S. cerevisiae expressing PfHsp40, growth rescue, ATP luminescence; 340,000 tested, 0.68% active; in the data active = growth rescue above about 28%, passing the limit was not always enough; inconclusive = no clear call, values can overlap the other calls;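 also: yeast W303a lacking pdr1 and pdr3 grown in galactose medium; growth measured after three days at 30 °C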
PrPC TRFRET – inhibitors of human cell surface prion protein PrPC. TR-FRET read-out. AID 720596. P04156. 370,000 tested, 0.43% active. inhibition, % at 13.8 µM; in the data active = inhibition above about 24%; also: 0% = median of the test wells and 100% = reference compound wells
Vc quorum ag – induces V. cholerae light production without autoinducers | V. cholerae BH1578 lux reporter, luminescence, 6 h | activation, % at 18.7 µM | 350,000 tested, 0.16% active | AID 588436; in the data active = activation mostly above about 9.7%, no sharp cut-off; inconclusive = no clear call, values can overlap the other calls; inactive = mostly below about 3.7%
PrP UTR cherry – prion 5' UTR mRNA inhibition, cherry-pick retest | shares compounds with PrP UTR inh | cell-based prion protein 5' UTR reporter, plate reader | inhibition, % at 2.5 µM | 1,100 tested, 48% active | AID 504592; in the data active = inhibition above about 54%; inconclusive = no clear call, values can overlap the other calls
* marks the source's active call; other numbers are inactive results; i = inactive; ? = inconclusive; / = no result given.

SMILES	SSB-PriA inh	SARS 3CLpro inh	PrP UTR inh	PfHsp40 rescue	PrPC TRFRET	Vc quorum ag	PrP UTR cherry
Cc1ccc(C(=O)Cn2nnc3ccccc32)cc1	-6	6	-95	-1	-3	-5	/
CCN(CC)c1ccc(C(=C2C=CC(=[N+](CC)CC)C=C2)c2ccc(N(CC)CC)cc2)cc1	111	/	52*	-6	-143	-1	?
Cc1nc(-c2ccccc2NC(=O)C2CC(=O)N(c3cccc(F)c3)C2)cs1 (stereo unspecified)	-8	/	/	/	/	/	/
CCOc1ccccc1C1C2=C(COC2=O)Nc2cc3c(cc21)OCO3 (stereo unspecified)	1	-1	64*	0	10	0	82*
Nc1nc2n(n1)C(=O)CC(c1ccccc1[N+](=O)[O-])N2 (stereo unspecified)	10	2	78*	-1	-1	i	2
CN(C)c1cnnc(N2CCN(S(=O)(=O)c3ccccc3Cl)CC2)c1	-7	/	/	/	/	/	/
C[C@@H]1Oc2ccccc2N(Cc2nc(-c3cccc(Br)c3)no2)C1=O	-4	/	/	/	/	/	/
O=C(c1cc2ccccc2o1)N1CCC(CNC(=O)N2CCNC2=O)CC1	9	/	/	/	/	/	/
COc1ccc(C(=O)O/N=C(\N)c2ccccn2)cc1	i	-2	88*	0	1	0	94*
CCOC(=O)c1c(C)[nH]c(C(=O)N/N=C/c2ccc(Br)cc2)c1C	i	0	55*	0	2	0	88*
O=c1cc2c(nn1Cc1cccc(Cl)c1)-c1ccccc1CC2	-17	-1	57*	47*	-4	i	17
CCOC(=O)c1c(C)[nH]c(C(=O)NN=Cc2ccccc2O)c1C	-6	/	/	/	/	/	/
Cc1cc(NC2=CC(=O)C(=O)c3ccccc32)no1	7	/	77*	4	-10	-2	-2
CC(=NNc1ccc2ccccc2n1)c1ccccc1O	-6	/	67*	-2	3	-2	47
CC(=O)c1ccc(-c2cccs2)s1	-25	-3	69*	0	-9	-1	-28
Nc1c(-c2ccccc2)cnn1-c1cccc(Cl)c1	-5	0	-56	3	1	i	/
O=C1OCC2=C1C(c1ccc(F)cc1)c1cc3c(cc1N2)OCCO3 (stereo unspecified)	-11	1	54*	1	9	7	88*
CCC1=NN(C(=O)c2ccc(C)cc2)C(O)(c2ccc(Br)cc2)C1 (stereo unspecified)	6	0	-15	1	1	0	/
COc1ccccc1-c1nc(SCC(=O)Nc2ccccc2F)n[nH]1	-10	-5	-3	-1	3	8	/
Clc1ccc(-n2ncc3c(N4CCCCCC4)ncnc32)cc1	-8	3	79*	0	-10	0	70*
CCCCOc1ccc(C2=CSC3=NCCN23)cc1[N+](=O)[O-]	0	0	-27	0	-8	-1	/
O=c1c2ccccc2cnn1-c1nc2ccccc2[nH]1	-1	-2	92*	-6	0	-2	91*
O=C(NCCN1CCN(C(=O)COc2ccc3ccccc3c2)CC1)c1ccc2c(c1)OCO2	-6	/	/	/	/	/	/
Cn1c(=O)cc(OCCCC(=O)NCc2ccccn2)c2ccccc21	-16	0	-19	-1	6	0	/
CC(=O)Nc1cccc(NC(=O)C(=O)NCCN2CCOCC2)c1	1	/	/	/	/	/	/
SMILES	SSB-PriA inh	SARS 3CLpro inh	PrP UTR inh	PfHsp40 rescue	PrPC TRFRET	Vc quorum ag	PrP UTR cherry
CC(C)c1nnc(SCC(=O)NCc2ccco2)c2c1cnn2-c1ccc(F)cc1	-10	/	/	/	/	/	/
CCCc1ccc(S(=O)(=O)Nc2ccc3c(c2)C(=O)NCCO3)cc1	-3	/	/	/	/	/	/
COc1ccccc1NC(=O)N1CCCN(CCn2cccn2)CC1	-9	/	/	/	/	/	/
O=C(NCCCn1ccnc1)C(=O)NCC1OCCCN1S(=O)(=O)c1cccs1 (stereo unspecified)	11	/	/	/	/	/	/
CS(=O)(=O)N1CCN(c2ncnc3c2cnn3-c2ccccc2)CC1	-2	5	55*	0	0	0	-28
CCN1CCC[C@@H]1CNC(=O)c1cnn2c1OCCC2	-19	/	/	/	/	/	/
Cn1cc(C(=O)N2CCC(Oc3cnccn3)CC2)nn1	-11	/	/	/	/	/	/
Oc1ccc(Cl)cc1C=Nc1ccccc1Br	-1	-7	57*	0	8	0	-6
Cc1nnc(SCC(=O)N2CCCCCC2)[nH]c1=O	3	/	/	/	/	/	/
COc1ccc(CC(=O)N2CCN(Cc3nc4ccccc4[nH]3)CC2)cc1	3	/	/	/	/	/	/
O=C(CSC1CCCC1)NCC(O)c1ccc(C(F)(F)F)cc1 (stereo unspecified)	13	/	/	/	/	/	/
CCN(C(=O)c1cc2cc(OC)ccc2oc1=O)c1ccccc1	-10	-5	67*	-1	-1	-2	?
CC(C)(C)C(O)CCNC(=O)Nc1ccc(Cl)c(Cl)c1 (stereo unspecified)	0	/	/	/	/	/	/
Cc1ccc(-n2c([S-])c(C(=O)Nc3ccc(OC(F)F)cc3)[n+]3ccc(C(=O)NCCO)cc23)cc1C	7	0	78*	1	-11	0	0
CCOC(=O)N1CCN(C(=O)/C(=C/c2ccccc2OC)NC(=O)c2ccccc2)CC1	-14	-6	-19	-1	-3	0	/
COc1ccc2cc(C(=O)N(Cc3ccsc3)Cc3ccco3)[nH]c2c1	0	/	/	/	/	/	/
O=C(NN=Cc1cccc(O)c1)c1cc(-c2ccc3c(c2)OCO3)n[nH]1	8	/	/	/	/	/	/
CN(C)c1ccc(/C=C2\SC(N3CCCCC3)=NC2=O)cc1	-8	-5	57*	-1	1	0	42
c1csc(C2NCCn3cccc32)c1 (stereo unspecified)	12	/	/	/	/	/	/
Cc1ccc(-c2n[nH]c(=S)n2/N=C/c2ccc(C)s2)cc1	/	1	66*	-2	-2	i	8
Cc1cc(C(=O)CSc2nc(N)cc(=O)[nH]2)c(C)n1CC1CCCO1 (stereo unspecified)	3	/	-17	-1	0	i	/
Nc1ccc(-c2ncc(-c3ccccc3)o2)cc1	22	-2	76*	0	10	0	64*
NC(=S)NN=Cc1nccc2ccccc12	78*	/	79*	94*	23	i	71*
Cc1ccc(C(=O)O/N=C(\N)c2ccccn2)c(C)c1	i	-5	95*	-1	1	0	97*
Cc1ccccc1C(=O)NC1CCN(Cc2ccccc2)CC1	5	2	-6	0	-5	i	/
CN(C)c1ccc2c(c1)OC(N)=C(C#N)C2c1cccc(F)c1 (stereo unspecified)	37	-3	66*	0	/	1	90*
Clc1cccc(-c2ccc(CNCc3ccccn3)o2)c1	33	-3	-14	-2	-1	0	/

Screens (PubChem BioAssay)
